From publication PMC7862700, “An all-to-all approach to the identification of sequence-specific readers for epigenetic DNA modifications on cytosine”

Columns and labels:
Experiment in all cases: DAPPL (digital affinity profiling via proximity ligation, sequencing); 10 mM Tris-HCl pH 7.5, 50 mM NaCl, 1 mM DTT, 4% glycerol, room temperature, 30 min; GST-TFs on glutathione beads, 16-mer random dsDNA library, 0.1% formaldehyde crosslink after washing; high values mean tight binding
FEV = target: T1, FEV (Homo sapiens, UniProt Q99581 1-238); conditions: protein: recombinant; tags: N-terminal GST; dsDNA, one strand shown
T1 sequence: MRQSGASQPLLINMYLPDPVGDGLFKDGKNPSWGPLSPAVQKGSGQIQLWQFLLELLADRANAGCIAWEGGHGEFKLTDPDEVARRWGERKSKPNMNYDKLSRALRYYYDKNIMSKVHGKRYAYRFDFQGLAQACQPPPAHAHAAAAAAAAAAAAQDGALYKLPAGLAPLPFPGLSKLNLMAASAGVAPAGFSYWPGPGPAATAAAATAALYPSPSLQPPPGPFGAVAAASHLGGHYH
Outline: (§1)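 Human transcription factors were made in yeast as GST fusions, captured on glutathione beads and barcoded with DNA. With a tag-only sample included, the pool was incubated with 200 nmole of a random double-stranded 16-mer DNA library in Tris/NaCl/DTT/glycerol buffer at room temperature for 30 min, then crosslinked with 0.1% formaldehyde after washing, ligated by proximity, amplified and sequenced. For binding signal, each hexamer's read frequency for a factor is divided by its frequency for the tag-only sample.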

ETV5 = ETV5 (Homo sapiens, UniProt P41161 1-510); conditions: protein: recombinant; tags: N-terminal GST; dsDNA, one strand shown
Outline: as §1

HSF1 = HSF1 (Homo sapiens, UniProt Q00613 1-529); conditions: protein: recombinant; tags: N-terminal GST; chain copies: 3; dsDNA, one strand shown
Outline: as §1

SPIC = target: T2, SPIC (Homo sapiens, UniProt Q8N5J4 1-248); conditions: protein: recombinant; tags: N-terminal GST; dsDNA, one strand shown
T2 sequence: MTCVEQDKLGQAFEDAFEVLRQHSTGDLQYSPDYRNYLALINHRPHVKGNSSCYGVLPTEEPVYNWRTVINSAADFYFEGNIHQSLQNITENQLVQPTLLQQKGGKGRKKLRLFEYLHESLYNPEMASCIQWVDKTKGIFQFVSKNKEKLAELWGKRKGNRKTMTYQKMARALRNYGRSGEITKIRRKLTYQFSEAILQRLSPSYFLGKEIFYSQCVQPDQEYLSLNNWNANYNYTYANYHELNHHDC
Outline: as §1

ELF4 = ELF4 (Homo sapiens, UniProt Q99607 1-663); conditions: protein: recombinant; tags: N-terminal GST; dsDNA, one strand shown
Outline: as §1

ELK4 = target: T3, ELK4 (Homo sapiens, UniProt P28324-2 1-405); conditions: protein: recombinant; tags: N-terminal GST; dsDNA, one strand shown
T3 sequence: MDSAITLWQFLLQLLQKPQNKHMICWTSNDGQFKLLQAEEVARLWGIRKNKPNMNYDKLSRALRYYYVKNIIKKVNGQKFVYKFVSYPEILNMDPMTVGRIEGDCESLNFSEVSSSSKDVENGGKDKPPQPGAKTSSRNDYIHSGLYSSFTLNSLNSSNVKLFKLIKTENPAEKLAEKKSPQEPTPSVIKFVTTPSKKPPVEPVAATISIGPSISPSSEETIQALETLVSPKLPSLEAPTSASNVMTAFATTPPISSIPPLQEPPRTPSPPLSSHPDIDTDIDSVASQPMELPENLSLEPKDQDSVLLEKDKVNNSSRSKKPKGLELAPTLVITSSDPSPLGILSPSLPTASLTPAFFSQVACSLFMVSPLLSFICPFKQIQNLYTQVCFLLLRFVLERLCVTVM
Outline: as §1

ETV2 = target: T4, ETV2 (Homo sapiens, UniProt O00321 1-342); conditions: protein: recombinant; tags: N-terminal GST; dsDNA, one strand shown
T4 sequence: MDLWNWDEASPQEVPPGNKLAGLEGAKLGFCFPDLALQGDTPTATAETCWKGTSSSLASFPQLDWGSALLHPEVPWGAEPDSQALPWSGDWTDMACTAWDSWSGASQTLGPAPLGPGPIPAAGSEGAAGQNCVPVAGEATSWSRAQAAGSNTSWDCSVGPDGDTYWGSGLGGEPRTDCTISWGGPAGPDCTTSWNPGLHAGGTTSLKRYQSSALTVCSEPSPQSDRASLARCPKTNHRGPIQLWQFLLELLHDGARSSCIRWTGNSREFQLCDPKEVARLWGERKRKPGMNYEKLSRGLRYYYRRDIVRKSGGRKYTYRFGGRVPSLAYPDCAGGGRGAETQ
Outline: as §1

ELF3 = target: T5, ELF3 (Homo sapiens, UniProt P78545 1-371); conditions: protein: recombinant; tags: N-terminal GST; dsDNA, one strand shown
T5 sequence: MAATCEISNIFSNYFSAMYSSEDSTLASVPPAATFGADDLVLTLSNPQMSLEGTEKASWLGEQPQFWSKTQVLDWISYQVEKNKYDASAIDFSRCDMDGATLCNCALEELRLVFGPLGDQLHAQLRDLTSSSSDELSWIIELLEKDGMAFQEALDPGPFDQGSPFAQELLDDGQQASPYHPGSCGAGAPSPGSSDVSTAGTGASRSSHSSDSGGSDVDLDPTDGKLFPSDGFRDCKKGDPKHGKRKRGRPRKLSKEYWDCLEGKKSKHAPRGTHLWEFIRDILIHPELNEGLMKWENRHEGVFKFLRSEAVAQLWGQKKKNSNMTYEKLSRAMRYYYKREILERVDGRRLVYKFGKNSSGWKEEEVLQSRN
Outline: as §1

CRX = CRX (Homo sapiens, UniProt O43186 1-299); conditions: protein: recombinant; tags: N-terminal GST; dsDNA, one strand shown
Outline: as §1

ETV1 = ETV1 (Homo sapiens, UniProt P50549 1-477); conditions: protein: recombinant; tags: N-terminal GST; dsDNA, one strand shown
Outline: as §1

ERF = target: T6, ERF (Homo sapiens, UniProt P50548 1-548); conditions: protein: recombinant; tags: N-terminal GST; dsDNA, one strand shown
T6 sequence: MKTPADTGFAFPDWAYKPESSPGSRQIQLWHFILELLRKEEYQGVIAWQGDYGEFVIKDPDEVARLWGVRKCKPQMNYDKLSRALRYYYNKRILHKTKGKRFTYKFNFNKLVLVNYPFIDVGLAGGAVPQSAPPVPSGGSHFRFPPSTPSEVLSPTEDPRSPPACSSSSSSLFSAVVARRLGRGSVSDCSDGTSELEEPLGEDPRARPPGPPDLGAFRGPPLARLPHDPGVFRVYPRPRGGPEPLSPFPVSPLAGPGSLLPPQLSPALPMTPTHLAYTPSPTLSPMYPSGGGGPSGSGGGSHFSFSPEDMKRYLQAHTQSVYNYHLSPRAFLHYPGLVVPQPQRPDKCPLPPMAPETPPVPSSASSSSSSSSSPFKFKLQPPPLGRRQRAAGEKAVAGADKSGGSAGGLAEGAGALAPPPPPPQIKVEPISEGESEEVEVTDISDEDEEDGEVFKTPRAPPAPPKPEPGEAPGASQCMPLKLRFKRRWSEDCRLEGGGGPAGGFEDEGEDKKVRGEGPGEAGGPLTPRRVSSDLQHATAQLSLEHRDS
Outline: as §1

ETV3L = target: T7, ETV3L (Homo sapiens, UniProt Q6ZN32 1-361); conditions: protein: recombinant; tags: N-terminal GST; dsDNA, one strand shown
T7 sequence: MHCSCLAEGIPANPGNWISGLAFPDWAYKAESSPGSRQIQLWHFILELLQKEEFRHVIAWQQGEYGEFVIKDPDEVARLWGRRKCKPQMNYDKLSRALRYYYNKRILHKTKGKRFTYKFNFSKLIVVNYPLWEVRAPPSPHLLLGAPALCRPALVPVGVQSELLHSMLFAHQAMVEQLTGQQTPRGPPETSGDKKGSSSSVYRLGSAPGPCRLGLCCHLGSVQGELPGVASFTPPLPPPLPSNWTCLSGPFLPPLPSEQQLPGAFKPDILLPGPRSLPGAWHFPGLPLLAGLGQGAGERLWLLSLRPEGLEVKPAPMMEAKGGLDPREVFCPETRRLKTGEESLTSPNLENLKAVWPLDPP
Outline: as §1

ETS2 = target: T8, ETS2 (Homo sapiens, UniProt P15036 1-469); conditions: protein: recombinant; tags: N-terminal GST; dsDNA, one strand shown
T8 sequence: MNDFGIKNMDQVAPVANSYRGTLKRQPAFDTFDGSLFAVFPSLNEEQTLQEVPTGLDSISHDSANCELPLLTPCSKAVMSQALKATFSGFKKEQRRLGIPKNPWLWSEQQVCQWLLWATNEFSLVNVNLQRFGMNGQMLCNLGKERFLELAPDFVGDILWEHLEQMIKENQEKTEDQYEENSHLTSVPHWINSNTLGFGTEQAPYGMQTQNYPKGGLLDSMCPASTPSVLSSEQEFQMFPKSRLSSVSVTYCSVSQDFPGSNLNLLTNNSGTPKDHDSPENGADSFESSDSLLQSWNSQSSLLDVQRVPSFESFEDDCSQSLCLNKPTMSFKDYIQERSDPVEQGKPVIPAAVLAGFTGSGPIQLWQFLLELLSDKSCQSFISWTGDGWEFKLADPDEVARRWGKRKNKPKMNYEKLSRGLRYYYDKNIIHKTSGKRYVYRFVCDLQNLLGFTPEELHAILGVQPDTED
Outline: as §1

SPDEF = target: T9, SPDEF (Homo sapiens, UniProt O95238 1-335); conditions: protein: recombinant; tags: N-terminal GST; dsDNA, one strand shown
T9 sequence: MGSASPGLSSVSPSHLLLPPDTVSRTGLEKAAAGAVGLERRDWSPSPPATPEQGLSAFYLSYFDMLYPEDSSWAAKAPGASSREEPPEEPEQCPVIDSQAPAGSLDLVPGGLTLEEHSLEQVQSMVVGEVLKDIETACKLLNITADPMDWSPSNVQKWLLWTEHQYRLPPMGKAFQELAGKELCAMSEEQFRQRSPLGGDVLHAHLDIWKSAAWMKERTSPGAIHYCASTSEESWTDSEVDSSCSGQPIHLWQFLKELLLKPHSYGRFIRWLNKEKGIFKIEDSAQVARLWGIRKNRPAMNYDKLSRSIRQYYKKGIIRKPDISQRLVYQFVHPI
Outline: as §1

ETV7 = target: T10, ETV7 (Homo sapiens, UniProt Q9Y603 1-341); conditions: protein: recombinant; tags: N-terminal GST; dsDNA, one strand shown
T10 sequence: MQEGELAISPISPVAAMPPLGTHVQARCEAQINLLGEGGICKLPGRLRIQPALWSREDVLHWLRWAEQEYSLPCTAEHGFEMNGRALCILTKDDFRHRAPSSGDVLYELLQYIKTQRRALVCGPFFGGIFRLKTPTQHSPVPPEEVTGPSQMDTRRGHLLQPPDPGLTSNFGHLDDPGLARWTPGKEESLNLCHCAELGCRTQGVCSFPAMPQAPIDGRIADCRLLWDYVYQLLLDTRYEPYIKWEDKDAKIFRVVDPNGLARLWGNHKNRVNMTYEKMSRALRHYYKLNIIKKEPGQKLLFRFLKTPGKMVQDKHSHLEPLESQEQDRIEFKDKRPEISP
Outline: as §1

ELF5 = target: T11, ELF5 (Homo sapiens, UniProt Q9UKW6-2 1-255); conditions: protein: recombinant; tags: N-terminal GST; dsDNA, one strand shown
T11 sequence: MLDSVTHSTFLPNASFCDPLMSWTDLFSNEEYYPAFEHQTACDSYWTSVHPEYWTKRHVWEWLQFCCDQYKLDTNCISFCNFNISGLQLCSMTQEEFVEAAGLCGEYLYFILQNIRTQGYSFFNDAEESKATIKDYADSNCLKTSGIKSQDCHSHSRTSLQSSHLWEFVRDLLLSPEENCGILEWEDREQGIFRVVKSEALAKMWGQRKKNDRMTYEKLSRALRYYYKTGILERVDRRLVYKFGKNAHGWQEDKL
Outline: as §1

ETV3 = target: T12, ETV3 (Homo sapiens, UniProt P41162-2 1-143); conditions: protein: recombinant; tags: N-terminal GST; dsDNA, one strand shown
T12 sequence: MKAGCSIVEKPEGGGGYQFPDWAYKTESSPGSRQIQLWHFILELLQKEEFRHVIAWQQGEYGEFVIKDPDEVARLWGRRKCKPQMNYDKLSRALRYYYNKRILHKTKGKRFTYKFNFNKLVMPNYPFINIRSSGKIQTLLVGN
Outline: as §1

ETV6 = ETV6 (Homo sapiens, UniProt P41212 1-452); conditions: protein: recombinant; tags: N-terminal GST; dsDNA, one strand shown
Outline: as §1

Sequence of ETV1 (P50549 whole entry): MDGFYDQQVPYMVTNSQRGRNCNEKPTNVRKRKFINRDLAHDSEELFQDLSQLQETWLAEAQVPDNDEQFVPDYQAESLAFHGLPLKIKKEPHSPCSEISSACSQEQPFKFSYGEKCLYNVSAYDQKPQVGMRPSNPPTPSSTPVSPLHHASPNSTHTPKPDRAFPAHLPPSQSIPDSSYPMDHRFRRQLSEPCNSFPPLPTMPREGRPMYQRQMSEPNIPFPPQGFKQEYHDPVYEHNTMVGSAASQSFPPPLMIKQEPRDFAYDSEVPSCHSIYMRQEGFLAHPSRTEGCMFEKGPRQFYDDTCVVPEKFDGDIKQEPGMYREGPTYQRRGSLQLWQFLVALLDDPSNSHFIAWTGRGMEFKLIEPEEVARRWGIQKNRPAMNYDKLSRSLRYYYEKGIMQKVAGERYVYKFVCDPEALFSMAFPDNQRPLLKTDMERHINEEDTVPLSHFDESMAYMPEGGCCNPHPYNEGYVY
Sequence of ETV6 (P41212 whole entry): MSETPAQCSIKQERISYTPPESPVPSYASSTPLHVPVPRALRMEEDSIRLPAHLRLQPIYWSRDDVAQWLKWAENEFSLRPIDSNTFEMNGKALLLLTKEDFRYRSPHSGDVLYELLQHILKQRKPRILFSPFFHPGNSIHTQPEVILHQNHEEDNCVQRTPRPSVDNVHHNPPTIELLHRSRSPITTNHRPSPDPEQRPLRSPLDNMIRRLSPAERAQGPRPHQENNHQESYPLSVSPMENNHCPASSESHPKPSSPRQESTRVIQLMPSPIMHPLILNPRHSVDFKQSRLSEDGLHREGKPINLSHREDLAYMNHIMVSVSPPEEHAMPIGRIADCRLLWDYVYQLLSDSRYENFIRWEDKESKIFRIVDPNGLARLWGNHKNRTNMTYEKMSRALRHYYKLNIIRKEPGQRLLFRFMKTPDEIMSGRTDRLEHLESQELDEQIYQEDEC
Sequence of ETV5 (P41161 whole entry): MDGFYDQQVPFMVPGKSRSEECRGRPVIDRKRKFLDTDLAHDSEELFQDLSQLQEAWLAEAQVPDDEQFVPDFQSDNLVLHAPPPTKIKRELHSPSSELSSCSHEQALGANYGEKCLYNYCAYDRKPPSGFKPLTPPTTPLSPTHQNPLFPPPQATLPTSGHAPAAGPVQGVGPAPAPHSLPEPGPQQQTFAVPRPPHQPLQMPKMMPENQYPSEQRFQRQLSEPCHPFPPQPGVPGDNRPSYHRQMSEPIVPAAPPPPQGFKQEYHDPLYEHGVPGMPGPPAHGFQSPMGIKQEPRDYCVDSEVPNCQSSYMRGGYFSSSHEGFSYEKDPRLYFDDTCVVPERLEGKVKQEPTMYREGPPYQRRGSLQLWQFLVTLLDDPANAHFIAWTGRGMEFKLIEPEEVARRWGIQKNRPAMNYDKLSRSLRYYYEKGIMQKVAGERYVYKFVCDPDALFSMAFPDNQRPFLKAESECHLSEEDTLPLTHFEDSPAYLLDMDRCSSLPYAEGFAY
Sequence of CRX (O43186 whole entry): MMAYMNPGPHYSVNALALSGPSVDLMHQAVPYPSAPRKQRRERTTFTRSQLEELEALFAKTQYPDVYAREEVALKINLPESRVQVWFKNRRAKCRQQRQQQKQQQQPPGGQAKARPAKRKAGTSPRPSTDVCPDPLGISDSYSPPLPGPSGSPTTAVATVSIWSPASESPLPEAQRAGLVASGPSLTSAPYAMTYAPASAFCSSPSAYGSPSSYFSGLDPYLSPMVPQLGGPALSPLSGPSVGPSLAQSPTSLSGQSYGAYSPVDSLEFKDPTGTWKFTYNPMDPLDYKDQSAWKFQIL
Sequence of HSF1 (Q00613 whole entry): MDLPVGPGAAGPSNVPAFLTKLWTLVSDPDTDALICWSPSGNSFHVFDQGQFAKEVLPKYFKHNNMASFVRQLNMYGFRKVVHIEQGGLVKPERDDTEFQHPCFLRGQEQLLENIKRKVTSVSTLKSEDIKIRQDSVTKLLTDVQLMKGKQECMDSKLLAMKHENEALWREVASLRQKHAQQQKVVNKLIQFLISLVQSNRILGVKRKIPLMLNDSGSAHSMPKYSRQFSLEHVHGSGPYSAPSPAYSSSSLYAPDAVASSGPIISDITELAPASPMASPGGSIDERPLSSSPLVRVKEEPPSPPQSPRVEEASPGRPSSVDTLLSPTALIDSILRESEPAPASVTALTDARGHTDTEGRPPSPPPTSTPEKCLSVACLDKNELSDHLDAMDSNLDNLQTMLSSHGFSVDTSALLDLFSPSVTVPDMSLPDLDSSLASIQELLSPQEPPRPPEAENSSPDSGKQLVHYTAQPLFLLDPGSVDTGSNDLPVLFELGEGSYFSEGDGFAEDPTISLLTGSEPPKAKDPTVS
Sequence of ELF4 (Q99607 whole entry): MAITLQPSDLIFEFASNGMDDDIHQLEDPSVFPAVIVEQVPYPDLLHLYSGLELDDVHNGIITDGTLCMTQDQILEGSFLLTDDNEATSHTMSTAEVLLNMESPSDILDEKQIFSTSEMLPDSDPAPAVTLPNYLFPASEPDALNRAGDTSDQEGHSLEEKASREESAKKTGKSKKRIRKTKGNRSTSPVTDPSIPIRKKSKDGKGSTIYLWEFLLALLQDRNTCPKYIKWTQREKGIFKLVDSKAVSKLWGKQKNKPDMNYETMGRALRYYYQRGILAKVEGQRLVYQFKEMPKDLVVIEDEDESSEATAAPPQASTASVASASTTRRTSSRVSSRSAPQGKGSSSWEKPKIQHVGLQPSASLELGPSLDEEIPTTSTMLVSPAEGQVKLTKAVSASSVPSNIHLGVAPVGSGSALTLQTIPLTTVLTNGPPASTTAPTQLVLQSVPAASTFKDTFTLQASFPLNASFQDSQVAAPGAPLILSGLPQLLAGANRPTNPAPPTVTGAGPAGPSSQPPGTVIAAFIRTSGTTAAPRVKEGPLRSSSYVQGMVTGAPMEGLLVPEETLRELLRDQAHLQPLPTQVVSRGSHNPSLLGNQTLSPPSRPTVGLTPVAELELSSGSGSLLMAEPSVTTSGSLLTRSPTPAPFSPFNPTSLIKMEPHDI

For TCTGGC, which binding signal (FEV) is on record?
Its binding signal is 1.16 fold enrichment (6-mer frequency, TF over GST control).

What about the binding signal (ETV5) of the same sequence?
The binding signal was 1.11 fold enrichment (6-mer frequency, TF over GST control).

And the binding signal (HSF1)?
The binding signal was 1.89 fold enrichment (6-mer frequency, TF over GST control).

And the binding signal (SPIC)?
Its binding signal is 1.38 fold enrichment (6-mer frequency, TF over GST control).

What about the binding signal (ELF4) of the same sequence?
Its binding signal is 1.4 fold enrichment (6-mer frequency, TF over GST control).

And the binding signal (ELK4)?
Its binding signal is 1.44 fold enrichment (6-mer frequency, TF over GST control).

What about the binding signal (ETV2) of the same sequence?
The binding signal was 1.28 fold enrichment (6-mer frequency, TF over GST control).

And the binding signal (ELF3)?
The binding signal was 1.03 fold enrichment (6-mer frequency, TF over GST control).

And the binding signal (CRX)?
Its binding signal is 1.31 fold enrichment (6-mer frequency, TF over GST control).

And the binding signal (ETV1)?
Its binding signal is 1.24 fold enrichment (6-mer frequency, TF over GST control).

And the binding signal (ERF)?
The binding signal was 1.31 fold enrichment (6-mer frequency, TF over GST control).

And the binding signal (ETV3L)?
The binding signal was 1.11 fold enrichment (6-mer frequency, TF over GST control).

What about the binding signal (ETS2) of the same sequence?
Its binding signal is 1.21 fold enrichment (6-mer frequency, TF over GST control).

And the binding signal (SPDEF)?
The binding signal was 1.15 fold enrichment (6-mer frequency, TF over GST control).

And the binding signal (ETV7)?
Its binding signal is 1.24 fold enrichment (6-mer frequency, TF over GST control).

What about the binding signal (ELF5) of the same sequence?
The binding signal was 1.08 fold enrichment (6-mer frequency, TF over GST control).

What about the binding signal (ETV3) of the same sequence?
The binding signal was 1.06 fold enrichment (6-mer frequency, TF over GST control).

What about the binding signal (ETV6) of the same sequence?
The binding signal was 1.19 fold enrichment (6-mer frequency, TF over GST control).
